TSG101-PTAP inh: blocks PTAP/TSG101 interaction to inhibit HIV-1 budding; Potency, µM (titrated, usually from 115 µM), inactives show top-dose activity change, negative = inhibition, most hits filed as inhibitors; Q99816; 340,000 tested, under 10 active; Fluorescence polarization, FITC-PTAP peptide / Tsg101 binding; active = well fitted inhibition curve with a large enough effect in the main read-out, with a control signal flat, not every such curve was filed as active; inconclusive = small, poorly fitted or top-dose-only effect, or effect the other way, or a change in a side signal; inactive = no such curve, though single readings can be large or run the other way; also: potency is read from the fitted curve at half-maximal effect; % of control where 0% means no effect
Target sequence (Q99816 whole entry, looked up): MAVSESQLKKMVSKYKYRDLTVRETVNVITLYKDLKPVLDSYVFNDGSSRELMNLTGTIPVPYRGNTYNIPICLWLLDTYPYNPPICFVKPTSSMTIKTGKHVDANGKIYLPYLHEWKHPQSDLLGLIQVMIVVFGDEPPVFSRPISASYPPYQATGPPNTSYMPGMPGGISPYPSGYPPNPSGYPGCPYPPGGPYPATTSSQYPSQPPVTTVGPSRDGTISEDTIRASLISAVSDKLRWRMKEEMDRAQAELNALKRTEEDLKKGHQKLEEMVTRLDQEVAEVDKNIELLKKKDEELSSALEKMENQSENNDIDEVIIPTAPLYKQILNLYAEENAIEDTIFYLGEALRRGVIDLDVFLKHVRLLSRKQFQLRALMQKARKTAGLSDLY
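Fluorescence polarization binding of Tsg101 binding domain (10 uM final) to FITC-labeled PTAP peptide (50 nM final) in HEPES pH 7.5 buffer with NaCl, Tween 20, EDTA, TCEP. Compounds added before peptide; binding 20 min at RT.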
TSHR antagonist: antagonists of human thyroid stimulating hormone receptor; P16473; 330,000 tested, 0.2% active; TSHR-expressing cells, TSH-stimulated cAMP HTRF, 2 h; hits give low values; AID 504810; activity change, negative = inhibition, % at 11.5 µM;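 active = activity change below a set negative limit, meaning inhibition stronger than a set level, cut at about -70% in these data; inconclusive = activity change between two set negative limits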; also: % is scaled to controls: 0 for no effect and ±100 for the full control effect
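TSHR-expressing cells were treated with compounds, then stimulated with TSH at EC80 (4nM final) for 2 hours at 37 deg C. Cellular cAMP was measured by HTRF competition between lysate cAMP and cAMP-d2 for a cryptate-labelled anti-cAMP antibody.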
uPA generation: inhibitors of cell surface uPA generation; cell surface uPA generation assay, qHTS; Potency, µM (top dose mostly 38.3 µM), for the others: at the highest dose activity change, negative = inhibition, most hits filed as inhibitors; 330,000 tested, 0.31% active; active = well fitted inhibition curve with a large enough effect; inconclusive = small, poorly fitted or top-dose-only effect; inactive = no such curve, though single readings can be large or run the other way; tested in mouse RAW 264.7 cells; also: potency is read from the fitted curve at half-maximal effect; % is scaled to controls: 0 for no effect and ±100 for the full control effect; nearly all actives have a fitted effect of over 55% in size
VDR inhibitor: vitamin D3 receptor (human) inhibition; P11473; VDR-SRC2-3 peptide fluorescence polarization, 2 h; Potency, µM, without a hit: max response, negative = inhibition, usual class: inhibitors; 400,000 tested, 0.93% active; AID 504847; also: potency is read from the fitted curve at half-maximal effect; % is scaled to controls: 0 for no effect and ±100 for the full control effect
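Measured by FP: displacement of SRC2-3 coactivator peptide from VDR by library compounds, following a two-hour ambient incubation.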
PLK1 PBD block: PLK1 (human) polo-box domain binding inhibition; P53350; Plk1 PBD binding of FITC phosphopeptide, fluorescence polarization; Potency, µM, without a hit: max response, negative = inhibition, most hits filed as inhibitors; 360,000 tested, 2.8% active; AID 720504; also: potency is read from the fitted curve at half-maximal effect; series mostly up to about 57 µM; % is scaled to controls: 0 for no effect and ±100 for the full control effect; nearly all actives have a fitted effect of over 65% in size
Numbers without * were called inactive. Only some compounds are listed: those with a hit (about 3.1% of all), similar ones and a draw of the others. Unless noted, calls follow the shape of the dose curve; as a rule, active = well fitted curve in the direction sought with a large enough effect; inconclusive = small, poorly fitted or top-dose-only effect, or another doubt; inactive = no such curve, though single readings can be large; an effect the other way counts as inactive or inconclusive.

CCOP(=O)(Cc1ccc(C(C)(C)CC(C)=O)o1)OCC was read as TSG101-PTAP inh -3.5%, TSHR antagonist -81.8*, uPA generation -11.9%, VDR inhibitor 14.9% and PLK1 PBD block -19.5%.
Screening COC(=O)c1ccccc1NC(=O)NC1CCCCC1 returned TSG101-PTAP inh -3.7%, TSHR antagonist -11.4, uPA generation -7.2%, VDR inhibitor 15.8% and PLK1 PBD block -5.1%.
For COc1ccc(-c2nc3cnc(N4CCOCC4)nc3n(Cc3cccs3)c2=O)cc1 the results were VDR inhibitor 1.0%.
For Cc1ccc(CN(C(=O)COc2ccc(C)c(C)c2)C2CCS(=O)(=O)C2)o1 (stereo not drawn) the results were TSG101-PTAP inh -5.7%, TSHR antagonist -9.0, uPA generation 4.6%, VDR inhibitor -27.1% and PLK1 PBD block 26.7µM*.
For COc1ccc(CN2C(=O)CN(S(C)(=O)=O)CC2(C)C(=O)NC(C)C)cc1OC (stereo not drawn) the results were PLK1 PBD block -0.6%.
`CCc1nnc2c(NCCc3ccc(OC)c(OC)c3)nc3ccccc3n12` gave TSG101-PTAP inh 0.4%, TSHR antagonist -4.2, uPA generation -2.4%, VDR inhibitor inconclusive and PLK1 PBD block 26.7µM*.
`Cc1cccc(C(=O)N(Cc2ccco2)Cc2ccccc2F)c1` gave VDR inhibitor -3.1%.
Screening CCCCCC(=O)Cc1cc(O)cc(O)c1C(=O)Oc1cc(CC(=O)CCCCC)c(C(=O)O)c(OC)c1 returned VDR inhibitor -1.7%.
`C=CCNc1nc(-c2ccc(O)c(C(N)=O)c2)cs1` gave TSG101-PTAP inh -2.0%, TSHR antagonist -3.2, uPA generation 14.1%, VDR inhibitor inconclusive and PLK1 PBD block 2.99µM*.
`Cc1ccc(-n2nc3c(=O)n(CC(=O)NCCCc4ccccc4)nc(C)c3c2C)cc1` gave TSG101-PTAP inh 1.0%, TSHR antagonist -11.1, uPA generation 0.501µM*, VDR inhibitor -5.1% and PLK1 PBD block 5.1%.
CC(=O)c1cc(F)c(N2CCN(C(=O)c3ccco3)CC2)cc1C was read as TSG101-PTAP inh -3.8%, TSHR antagonist -7.5, uPA generation -2.0%, VDR inhibitor 13.6% and PLK1 PBD block -4.5%.
Screening COc1ccc(Cn2nnnc2C(CC(C)C)N2CCN(c3ccccc3)CC2)cc1 (stereo not drawn) returned TSG101-PTAP inh -4.1%, TSHR antagonist -72.0*, uPA generation 13.5%, VDR inhibitor 10.3% and PLK1 PBD block -1.2%.
Cc1ccc(-c2cc(C(=O)NCCc3ccccc3)c3c(-c4ccc(C)cc4)[nH]nc3n2)cc1 was read as VDR inhibitor 11.8%.
O=C(O)CCCN1C(=O)/C(=C\c2ccco2)SC1=S was read as TSG101-PTAP inh -4.7%, TSHR antagonist -8.7, uPA generation -8.1%, VDR inhibitor -9.1% and PLK1 PBD block -21.0%.
O=C(Nc1nnc(-c2ccncc2)o1)c1ccccc1 was read as TSG101-PTAP inh -0.9%, TSHR antagonist 5.9, uPA generation 4.6%, VDR inhibitor inconclusive and PLK1 PBD block 7.52µM*.
`COC(=O)c1c(NC(=O)/C=C/C(=O)O)sc(C)c1-c1ccc(C(C)C)cc1` gave TSG101-PTAP inh -2.5%, TSHR antagonist -23.9, VDR inhibitor 25.1µM* and PLK1 PBD block 37.7µM*.
`Cc1ccc(C(=O)Nc2nnc(-c3ccncc3)o2)cc1` gave TSG101-PTAP inh -5.5%, TSHR antagonist 3.0, uPA generation -1.2%, VDR inhibitor 19.6% and PLK1 PBD block 1.0%.
Screening O=C(Nc1ccc(N2CCCC2)c(Cl)c1)c1ccccc1[N+](=O)[O-] returned TSG101-PTAP inh -5.4%, TSHR antagonist 1.0, uPA generation 13.6%, VDR inhibitor -25.7% and PLK1 PBD block 26.7µM*.
CCNC(=S)N(CCc1c(C)[nH]c2ccc(F)cc12)Cc1cccnc1 was read as TSG101-PTAP inh -0.3%, TSHR antagonist -34.2, uPA generation 13.4%, VDR inhibitor -28.6% and PLK1 PBD block 18.9µM*.
For CCCc1[nH][nH]c(=O)c1C(c1cccc(Cl)c1)C(C#N)C#N (stereo not drawn) the results were TSG101-PTAP inh -3.2%, TSHR antagonist -14.6, uPA generation -6.4%, VDR inhibitor -24.6% and PLK1 PBD block 10.6µM*.
Screening Cc1ccccc1C(=O)N1CCC(C(=O)Nc2ccc(S(=O)(=O)N3CCCC3)cc2)CC1 returned TSG101-PTAP inh 1.0%, TSHR antagonist -0.2, uPA generation -0.9%, VDR inhibitor -17.8% and PLK1 PBD block 11.9µM*.
CN(C(=O)c1sc2nc(N3CCOCC3)c3c(c2c1N)CCCC3)c1ccccc1 was read as TSG101-PTAP inh -4.0%, TSHR antagonist -14.5, uPA generation 6.1%, VDR inhibitor -15.2% and PLK1 PBD block -9.3%.
For CCc1ccccc1NC(=O)CNC(=O)CCC(=O)c1cc(C)sc1C the results were PLK1 PBD block -7.2%.
Fc1ccc(SCCc2ccncc2)cc1 was read as TSG101-PTAP inh -4.0%, TSHR antagonist -2.1, uPA generation 0.9%, VDR inhibitor inconclusive and PLK1 PBD block 23.8µM*.
For OC(c1cccc(Cl)c1)c1ncc(-c2ccc(Oc3ccccc3)cc2)[nH]1 (stereo not drawn) the results were PLK1 PBD block 2.8%.
`C=C[C@@H](C1=CC(=O)C(OC)=C(OC)C1=O)c1ccccc1` gave VDR inhibitor 3.98µM*.
Screening COc1cccc(N2C(=O)C(CC(=O)Nc3cccc(F)c3)N(C3CCCC3)C2=O)c1 (stereo not drawn) returned VDR inhibitor -4.4%.
For Cc1cc(C)c2c(=O)n(CC(=O)Nc3ccc(Cl)cc3)sc2n1 the results were TSG101-PTAP inh -9.2%, TSHR antagonist -2.9, uPA generation -0.7%, VDR inhibitor 39.8µM* and PLK1 PBD block 1.34µM*.
For CC(C)(C)C(c1nc2ccccc2[nH]1)n1c(-c2cccc(S(C)(=O)=O)c2)nc2ccccc21 (stereo not drawn) the results were PLK1 PBD block -0.5%.
`COc1ccccc1-c1noc(-c2ccc(NC3CCCCC3)c([N+](=O)[O-])c2)n1` gave VDR inhibitor 5.8%.
O=C1OC(c2cccs2)=N/C1=C/c1ccc(-c2cccc(C(=O)O)c2)o1 was read as TSG101-PTAP inh inconclusive, TSHR antagonist 4.0, uPA generation 16.9%, VDR inhibitor 79.4µM* and PLK1 PBD block 19.4%.
For Clc1ccccc1CN1CCN(/N=C/C=C/c2ccco2)CC1 the results were TSG101-PTAP inh -1.4%, TSHR antagonist -13.6, uPA generation 1.8%, VDR inhibitor -2.4% and PLK1 PBD block -1.9%.
`Cc1ccc(NC(=O)Nc2nnc(SCC(=O)N3CCC(C)CC3)s2)cc1` gave VDR inhibitor -5.9%.
`CC(=O)Nc1nc(=S)ss1` gave TSG101-PTAP inh 0.9%, TSHR antagonist 10.2, uPA generation -0.2%, VDR inhibitor 44.7µM* and PLK1 PBD block 23.8µM*.

High-throughput results as filed in PubChem.
